Among the data in PubChem BioAssay (NCATS) are Potency values, retold here.

What all share (experiment): qHTS profiling for inhibitors of Plasmodium falciparum proliferation (AID 504749); note: nearly all actives have a fitted effect of over 60% in size
Common to all, as to details: P. falciparum in erythrocytes, SYBR Green DNA, 72 h; series mostly up to 28.7 µM

For experiment [1], the system named is CP185. In outline: (§1)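 Parasite proliferation within erythrocytes, 72 h exposure. Endpoint: SYBR Green I fluorescence after overnight lysis at room temperature. Controls: 0.29 uM artemisinin, DMSO.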
In experiment [2] the test system is CP191. In short, it runs like this: as §1
In experiment [3] the test system is CP192. In outline: as §1
Experiment [4] concerns CP194. In short, it runs like this:
as §1

Experiment [5] deals with CP201. In outline: as §1
Experiment [6] relates to CP203. In short, it runs like this: as §1
Experiment [7] relates to CP211. In short, it runs like this:
as §1

In experiment [8] the test system is CP215. In outline:
as §1

The subject of experiment [9] is CP217. In short, it runs like this:
as §1

Experiment [10] deals with CP237. In short, it runs like this: as §1
Experiment [11] has as its system CP238. In outline: as §1
The test system of experiment [12] is CP247. In short, it runs like this:
as §1

For experiment [13], the system named is CP250. In outline:
as §1

Experiment [14] deals with CP252. In short, it runs like this: as §1
In experiment [15] the test system is CP256. In short, it runs like this: as §1
The subject of experiment [16] is CP260. In outline:
as §1

Experiment [17] relates to CP262. In short, it runs like this: as §1
Experiment [18] has as its system CP265. In outline: as §1
Experiment [19] concerns CP266. In short, it runs like this:
as §1

Experiment [20] relates to CP268. In short, it runs like this:
as §1

Records with an inconclusive call do not appear. Calls of active or inactive are those of the source. Calls come from the whole dose curve; as a rule, active = well fitted inhibition curve with a large enough effect; inconclusive = small, poorly fitted or top-dose-only effect; inactive = flat fitted curve, though single readings scatter. Peptide text beside a SMILES is read from it.
Potency is the fitted concentration of half-maximal effect.

Take `CC(=O)N[C@@H](CC(=O)O)C(=O)N[C@@H](CCC(=O)O)C(=O)O` (Ac-Asp-Glu-OH): the Potency result in experiment [1], in experiment [2], in [3], in experiment [4], in experiment [5] and in experiment [6] was “inactive” throughout. Also, the Potency entry in experiment [7], in experiment [8], in experiment [9], in experiment [10], in [11] and in [12] was “inactive” each time. For the same molecule, the Potency result in experiment [13], in experiment [14], in experiment [15], in experiment [16], in [17] and in experiment [18] was “inactive” each time. The Potency result in experiment [19] and in [20] was “inactive” each time.

For `O=S(=O)(O)c1ccc2c(N=Nc3ccc(S(=O)(=O)O)c4ccccc34)c(O)c(S(=O)(=O)O)cc2c1`, the Potency entry in [1], in [2], in [3], in experiment [4], in experiment [5] and in experiment [6] was “inactive” each time. Besides, the Potency result in [7], in experiment [9], in experiment [10], in [11], in experiment [12] and in experiment [13] was “inactive” each time. In addition, the Potency result in experiment [14], in [15], in [16], in experiment [17], in experiment [18] and in experiment [19] was “inactive” throughout. The Potency entry in experiment [20] is “inactive”.

On to `CC(O)CO` (centres undefined), for which the Potency result in [1], in experiment [2], in experiment [3], in [4], in experiment [5] and in [6] was “inactive” in each case. Further, the Potency entry in experiment [7], in experiment [8], in experiment [9], in experiment [10], in [11] and in [12] was “inactive” throughout. In addition, the Potency entry in experiment [13], in experiment [14], in experiment [15], in experiment [16], in [17] and in [18] was “inactive” throughout. For the same molecule, the Potency entry in [19] and in experiment [20] was “inactive” in each case.

As for `C#CCOc1ccc2c(C)cc(=O)oc2c1`, the Potency entry in [1], in experiment [2], in [3], in experiment [4], in experiment [5] and in experiment [6] was “inactive” in each case. The Potency entry in experiment [7], in experiment [8], in [9], in experiment [10], in [11] and in experiment [12] was “inactive” in each case. For the same molecule, the Potency entry in experiment [13], in [14], in experiment [15], in experiment [16], in experiment [17] and in [18] was “inactive” throughout. In addition, the Potency result in [19] and in experiment [20] was “inactive” throughout.

Regarding `CCCCCCCCCCCCCCCC(=O)OCC(COC(=O)CCCCCCCCCCCCCCC)OC(=O)CCCCCCCCCCCCCCC`, the Potency entry in experiment [1], in [2], in [3], in experiment [4], in [5] and in [6] was “inactive” in each case. Moreover, the Potency result in experiment [7], in experiment [8], in [9], in [10], in experiment [11] and in [12] was “inactive” throughout. The Potency result in experiment [13], in [14], in experiment [15], in experiment [16], in [17] and in experiment [18] was “inactive” throughout. Besides, the Potency result in experiment [19] and in experiment [20] was “inactive” throughout.

Take `Oc1cc(O)c2c(c1)OC(c1ccc(O)c(O)c1)C(O)C2` (centres undefined): the Potency entry in [1], in experiment [2], in [3], in experiment [4], in experiment [5] and in experiment [6] was “inactive” throughout. Besides, the Potency result in experiment [7], in experiment [8], in [9], in experiment [10], in experiment [11] and in experiment [12] was “inactive” each time. For the same molecule, the Potency result in [13], in experiment [14], in experiment [15], in experiment [16], in experiment [17] and in [18] was “inactive” each time. Besides, the Potency result in experiment [19] and in [20] was “inactive” each time.

Take `CCCCCCCC/C=C\CCCCCCCC(=O)O`: the Potency entry in experiment [1], in experiment [2], in [3], in experiment [4], in experiment [5] and in [6] was “inactive” in each case. In addition, the Potency entry in [7], in experiment [8], in [9], in experiment [10], in experiment [11] and in [12] was “inactive” each time. In addition, the Potency entry in [13], in experiment [14], in experiment [15], in experiment [16], in experiment [17] and in [18] was “inactive” throughout. In addition, the Potency result in experiment [19] and in experiment [20] was “inactive” in each case.

With `CCCCCCCCCCCC[n+]1ccc2ccccc2c1`, the Potency in experiment [1] was 562 nM (active); in experiment [2] it was 562 nM (active); in [3] it was 601 nM (active); in experiment [4], 1200 nM (active); in experiment [5], 1690 nM (active); in [6], 849 nM (active). Moreover, the Potency in [7] is 675 nM (active); in [8], 1070 nM (active); in [9] it was 891 nM (active); in experiment [10] it was 631 nM (active); in experiment [11] it was 631 nM (active); in experiment [12], 891 nM (active). Moreover, the Potency is 1120 nM (active) in [13]; 708 nM (active) in [14]; 562 nM (active) in experiment [15]; 631 nM (active) in [16]; 379 nM (active) in [17]; 1120 nM (active) in experiment [18]. The Potency in experiment [19] was 1690 nM (active); in experiment [20], 1350 nM (active).

Consider `COc1ccc2c3c1O[C@H]1C[C@@H](O)C=C[C@@]31CCN(C)C2`, for which the Potency entry in [1], in experiment [2], in [3], in experiment [4], in experiment [5] and in experiment [6] was “inactive” in each case. Besides, the Potency entry in experiment [7], in experiment [8], in experiment [9], in experiment [10], in [11] and in experiment [12] was “inactive” in each case. Besides, the Potency entry in experiment [13], in experiment [14], in experiment [15], in experiment [16], in [17] and in [18] was “inactive” throughout. For the same molecule, the Potency result in experiment [19] and in experiment [20] was “inactive” in each case.

As to `CC1(C)S[C@@H]2[C@H](NC(=O)[C@@H](NC(=O)N3CCNC3=O)c3ccccc3)C(=O)N2[C@H]1C(=O)O`, the Potency result in [1], in experiment [2], in [3], in experiment [4], in experiment [5] and in experiment [6] was “inactive” in each case. Besides, the Potency entry in [7], in experiment [8], in experiment [9], in experiment [10], in experiment [11] and in experiment [12] was “inactive” throughout. Moreover, the Potency entry in [13], in [14], in [15], in experiment [16], in [17] and in [18] was “inactive” in each case. The Potency result in experiment [19] and in experiment [20] was “inactive” each time.

Consider `Cc1ccccc1OCC(O)CNCCOc1ccc(C(N)=O)cc1` (centres undefined), for which the Potency entry in experiment [1], in experiment [2], in [3], in [4], in experiment [5] and in experiment [6] was “inactive” in each case. For the same molecule, the Potency entry in experiment [7], in experiment [8], in experiment [9], in [10], in experiment [11] and in experiment [12] was “inactive” throughout. Moreover, the Potency entry in experiment [13], in experiment [14], in experiment [15], in experiment [16], in experiment [17] and in experiment [18] was “inactive” in each case. Also, the Potency result in experiment [19] and in [20] was “inactive” throughout.
